In PubChem BioAssay (NCATS):
Where “and” joins values, the source holds several entries; their conditions need not be identical. Equal values may be shown once. Records with an inconclusive call do not appear. Calls of active or inactive are those of the source. Calls come from the whole dose curve.

Target: Vitamin D3 receptor (Homo sapiens) (UniProt P11473)
Experiment: qHTS assay for small molecule antagonists of vitamin D receptor signaling (AID 588541);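 note: receptor activated by calcitriol during compound treatment; % is set by controls: 0 for no effect and ±100 for the full control effect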
Details: HEK293T VDR-UAS-bla, beta-lactamase ratio, antagonist mode; series mostly up to 76.7 µM
In short: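 VDR-UAS-bla HEK293T cells in 2% charcoal-stripped FBS were stimulated with 1-alpha,25-dihydroxyvitamin D3 (3 nM final) plus compound for 16 h at 37 C. The beta-lactamase CCF4 readout was normalized to 50 nM agonist and DMSO, and Hill fits gave IC50.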

Vitamin D3 receptor (Homo sapiens), sequence (P11473 whole entry, looked up): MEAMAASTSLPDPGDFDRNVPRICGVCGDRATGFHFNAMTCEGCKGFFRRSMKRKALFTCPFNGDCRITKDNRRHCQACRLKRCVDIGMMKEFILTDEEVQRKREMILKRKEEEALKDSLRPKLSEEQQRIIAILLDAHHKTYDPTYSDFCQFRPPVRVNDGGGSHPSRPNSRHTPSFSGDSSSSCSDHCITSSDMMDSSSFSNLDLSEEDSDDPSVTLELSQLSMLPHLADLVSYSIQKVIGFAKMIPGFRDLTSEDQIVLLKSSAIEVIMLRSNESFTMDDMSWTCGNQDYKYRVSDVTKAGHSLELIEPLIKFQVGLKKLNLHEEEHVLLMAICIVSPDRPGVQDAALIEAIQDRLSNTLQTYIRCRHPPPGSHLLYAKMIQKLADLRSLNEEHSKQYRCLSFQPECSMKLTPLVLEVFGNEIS

For `Nc1cccc(Cl)c1`, which outcome is on record?
The outcome was “inactive”.

For `ClCc1ccccc1`, which outcome is on record?
The outcome was “inactive”.

Which outcome does the source give for `CCC/C=N/O` here?
The outcome was “inactive”.

For `O=S(=O)(Cl)c1ccccc1`, which outcome is on record?
The outcome was “inactive”.

With `C=CCOCC1CO1` (stereo not given) as the compound, how does the outcome read?
Its outcome is “inactive”.

Which outcome does the source give for `c1ccoc1` here?
The outcome was “inactive”.

With `Clc1ccccc1` as the compound, how does the outcome read?
The outcome was “inactive”.

For `ClC(Cl)C(Cl)Cl`, which outcome is on record?
Its outcome is “inactive”.

Which outcome does the source give for `C=CCCl` here?
The outcome was “inactive”.

For `Oc1c(Cl)cccc1Cl`, which outcome is on record?
The outcome was “inactive”.

With `Brc1cccc(-c2ccccc2)c1` as the compound, how does the outcome read?
The outcome was “inactive”.

Which outcome does the source give for `OCCCCO` here?
Its outcome is “inactive”.

For `Nn1cnnc1`, which outcome is on record?
The outcome was “inactive”.

With `Cc1ccccc1[N+](=O)[O-]` as the compound, how does the outcome read?
Its outcome is “inactive”.

For `CCCCOC(=O)c1ccccc1N`, which outcome is on record?
The outcome was “inactive”.

Which outcome does the source give for `Cc1ccc(N)c(C)c1` here?
The outcome was “inactive”.

Which outcome does the source give for `C1CC2OC2CC1C1CO1` (stereo not given) here?
Its outcome is “inactive”.

With `CN(C)C(=O)Cl` as the compound, how does the outcome read?
The outcome was “inactive”.

For `CC(=O)NNc1ccccc1`, which outcome is on record?
Its outcome is “inactive”.

Which outcome does the source give for `O=C(Cl)OCc1ccccc1` here?
Its outcome is “inactive”.

With `C=CC(=O)OC` as the compound, how does the outcome read?
The outcome was “inactive”.

For `CCN(CC)N=O`, which outcome is on record?
The outcome was “inactive”.

For `OCC(Cl)CCl` (stereo not given), which outcome is on record?
The outcome was “inactive”.

For `CC(C)CON=O`, which outcome is on record?
Its outcome is “inactive”.

Which outcome does the source give for `CC[N+](=O)[O-]` here?
Its outcome is “inactive”.

With `C[N+](=O)[O-]` as the compound, how does the outcome read?
Its outcome is “inactive”.

With `ClCC(Br)CBr` (stereo not given) as the compound, how does the outcome read?
The outcome was “inactive”.

Target: Vitamin D3 receptor (Homo sapiens) (UniProt P11473)
Experiment: qHTS assay for small molecule agonists of vitamin D receptor signaling (AID 588543);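 note: 0% = DMSO basal and 100% = reference agonist control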
Details: HEK293T VDR-UAS-bla, beta-lactamase ratio, 16 h; series mostly up to 76.8 µM
In short: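 Measured: β-lactamase reporter activity (CCF4, 405 nm excitation, 460/530 nm emission) in HEK293T VDR-UAS-bla cells after 16 h compound exposure at 37 °C. Normalization against 50 nM 1α,25-dihydroxyvitamin D3 and DMSO; Hill-fit EC50.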

With `CC(C#N)CCC#N` (stereo not given) as the compound, how does the outcome read?
The outcome was “inactive”.

Which outcome does the source give for `Nc1cccc(Cl)c1` here?
Its outcome is “inactive”.

For `ClCc1ccccc1`, which outcome is on record?
Its outcome is “inactive”.

With `CCC/C=N/O` as the compound, how does the outcome read?
Its outcome is “inactive”.

Which outcome does the source give for `COc1c(C(C)(C)C)cc([N+](=O)[O-])c(C)c1[N+](=O)[O-]` here?
Its outcome is “inactive”.

With `O=S(=O)(Cl)c1ccccc1` as the compound, how does the outcome read?
The outcome was “inactive”.

Which outcome does the source give for `c1ccoc1` here?
Its outcome is “inactive”.

With `Clc1ccccc1` as the compound, how does the outcome read?
Its outcome is “inactive”.

For `ClC(Cl)(Cl)C(Cl)(Cl)Cl`, which outcome is on record?
The outcome was “inactive”.

With `ClC(Cl)C(Cl)Cl` as the compound, how does the outcome read?
The outcome was “inactive”.

With `C=CCCl` as the compound, how does the outcome read?
The outcome was “inactive”.

Which outcome does the source give for `Oc1c(Cl)cccc1Cl` here?
Its outcome is “inactive”.

With `Brc1cccc(-c2ccccc2)c1` as the compound, how does the outcome read?
The outcome was “inactive”.

Which outcome does the source give for `Nn1cnnc1` here?
Its outcome is “inactive”.

For `Clc1cc(Cl)c(Cl)c(Cl)c1`, which outcome is on record?
Its outcome is “inactive”.

For `C1CC2OC2CC1C1CO1` (stereo not given), which outcome is on record?
Its outcome is “inactive”.

For `CN(C)C(=O)Cl`, which outcome is on record?
Its outcome is “inactive”.

With `CC(=O)NNc1ccccc1` as the compound, how does the outcome read?
The outcome was “inactive”.

For `Cc1ccc(N=C=O)cc1N=C=O`, which outcome is on record?
The outcome was “inactive”.

For `O=C(Cl)OCc1ccccc1`, which outcome is on record?
The outcome was “inactive”.

With `CCN(CC)N=O` as the compound, how does the outcome read?
Its outcome is “inactive”.

Which outcome does the source give for `OCC(Cl)CCl` (stereo not given) here?
Its outcome is “inactive”.

With `CC(C)CON=O` as the compound, how does the outcome read?
Its outcome is “inactive”.

For `CC[N+](=O)[O-]`, which outcome is on record?
The outcome was “inactive”.

Which outcome does the source give for `C[N+](=O)[O-]` here?
The outcome was “inactive”.

With `CC(C)OC(=O)Cc1ccccc1` as the compound, how does the outcome read?
The outcome was “inactive”.

Which outcome does the source give for `ClCC(Br)CBr` (stereo not given) here?
Its outcome is “inactive”.

System: not listed separately
Experiment: qHTS assay for small molecule agonists of retinoid X receptor alpha signaling (AID 588544)
Details: HEK293T RXRa-UAS-bla, beta-lactamase reporter, 18 h; 530 nm emission

For `CC(C#N)CCC#N` (stereo not given), which max response is on record?
Its max response is -11.4%.

With `Nc1cc(Cl)ccc1Cl` as the compound, how does the max response read?
Its max response is -19.1%.

Which max response does the source give for `Nc1cccc(Cl)c1` here?
The max response was 4.67%.

Which max response does the source give for `ClCc1ccccc1` here?
Its max response is -0.901%.

Which max response does the source give for `CCC/C=N/O` here?
The max response was -21.6%.

Which max response does the source give for `COc1c(C(C)(C)C)cc([N+](=O)[O-])c(C)c1[N+](=O)[O-]` here?
The max response was -3.49%.

With `O=S(=O)(Cl)c1ccccc1` as the compound, how does the max response read?
Its max response is -12.3%.

With `C=CCOCC1CO1` (stereo not given) as the compound, how does the max response read?
The max response was 1.34%.

With `c1ccoc1` as the compound, how does the max response read?
Its max response is -15.5%.

With `Clc1ccccc1` as the compound, how does the max response read?
The max response was -8.37%.

For `ClC(Cl)(Cl)C(Cl)(Cl)Cl`, which max response is on record?
The max response was 0.0695%.

For `CCOC(=O)C1OC1(C)c1ccccc1` (stereo not given), which max response is on record?
Its max response is -8.71%.

For `C/C=C/CC#N`, which max response is on record?
The max response was -10.7%.

Which max response does the source give for `ClC(Cl)C(Cl)Cl` here?
Its max response is -4.19%.

For `C=CCCl`, which max response is on record?
Its max response is -13.3%.

For `Oc1c(Cl)cccc1Cl`, which max response is on record?
Its max response is 9.22%.

Which max response does the source give for `Brc1cccc(-c2ccccc2)c1` here?
Its max response is -12%.

With `C=CCO` as the compound, how does the max response read?
Its max response is -10.3%.

Which max response does the source give for `OCCCCO` here?
Its max response is 1.71%.

With `Nn1cnnc1` as the compound, how does the max response read?
The max response was 6.31%.

Which max response does the source give for `BrCCc1ccccc1` here?
The max response was 1.56%.

Which max response does the source give for `Cc1ccccc1[N+](=O)[O-]` here?
Its max response is -2.95%.

Which max response does the source give for `CCCCOC(=O)c1ccccc1N` here?
Its max response is -10.9%.

With `Clc1cc(Cl)c(Cl)c(Cl)c1` as the compound, how does the max response read?
The max response was 0.707%.

For `Cc1ccc(N)c(C)c1`, which max response is on record?
Its max response is -7.75%.

For `C1CC2OC2CC1C1CO1` (stereo not given), which max response is on record?
The max response was -2.62%.

With `CN(C)C(=O)Cl` as the compound, how does the max response read?
Its max response is -5.01%.

Which max response does the source give for `Cc1ccc(N=C=O)cc1N=C=O` here?
The max response was -4.25% and -19.3%.

For `O=C(Cl)OCc1ccccc1`, which max response is on record?
The max response was -1.31%.

With `C=CC(=O)OC` as the compound, how does the max response read?
The max response was -10.9%.

For `CCN(CC)N=O`, which max response is on record?
The max response was -8.19%.

Which max response does the source give for `OCC(Cl)CCl` (stereo not given) here?
Its max response is -11.4%.

With `CC(C)CON=O` as the compound, how does the max response read?
The max response was 6.03%.

With `CC[N+](=O)[O-]` as the compound, how does the max response read?
The max response was -9.1%.

For `CC(C)(Cl)[N+](=O)[O-]`, which max response is on record?
The max response was -3.38%.

For `C[N+](=O)[O-]`, which max response is on record?
Its max response is -4.73%.

With `CC(C)OC(=O)Cc1ccccc1` as the compound, how does the max response read?
The max response was 1.88%.

Which max response does the source give for `ClCC(Br)CBr` (stereo not given) here?
The max response was -9.36%.

Target: Retinoic acid receptor RXR-alpha (Homo sapiens) (UniProt P19793)
Sequence (P19793 whole entry, looked up): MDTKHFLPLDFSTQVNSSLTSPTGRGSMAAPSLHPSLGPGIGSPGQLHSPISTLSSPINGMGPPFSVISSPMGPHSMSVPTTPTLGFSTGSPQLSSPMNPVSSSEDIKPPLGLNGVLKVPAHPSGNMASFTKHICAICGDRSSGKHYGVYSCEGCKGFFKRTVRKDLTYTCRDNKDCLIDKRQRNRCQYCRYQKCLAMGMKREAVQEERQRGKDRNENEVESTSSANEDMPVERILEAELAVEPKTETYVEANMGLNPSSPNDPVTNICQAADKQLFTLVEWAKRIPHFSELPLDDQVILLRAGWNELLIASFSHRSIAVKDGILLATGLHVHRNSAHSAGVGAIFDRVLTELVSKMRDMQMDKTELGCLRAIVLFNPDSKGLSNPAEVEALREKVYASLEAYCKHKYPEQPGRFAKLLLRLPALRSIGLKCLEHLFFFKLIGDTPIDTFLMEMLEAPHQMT
Experiment: as above
Details: HEK293T RXRa-UAS-bla, beta-lactamase reporter, 18 h; series mostly up to 76.7 µM

Which outcome does the source give for `CC(C#N)CCC#N` (stereo not given) here?
The outcome was “inactive”.

Which outcome does the source give for `Nc1cc(Cl)ccc1Cl` here?
The outcome was “inactive”.

Which outcome does the source give for `Nc1cccc(Cl)c1` here?
The outcome was “inactive”.

For `ClCc1ccccc1`, which outcome is on record?
The outcome was “inactive”.

For `CCC/C=N/O`, which outcome is on record?
The outcome was “inactive”.

Which outcome does the source give for `COc1c(C(C)(C)C)cc([N+](=O)[O-])c(C)c1[N+](=O)[O-]` here?
Its outcome is “inactive”.

For `O=S(=O)(Cl)c1ccccc1`, which outcome is on record?
Its outcome is “inactive”.

Which outcome does the source give for `C=CCOCC1CO1` (stereo not given) here?
Its outcome is “inactive”.

For `c1ccoc1`, which outcome is on record?
Its outcome is “inactive”.

Which outcome does the source give for `Clc1ccccc1` here?
The outcome was “inactive”.

With `ClC(Cl)(Cl)C(Cl)(Cl)Cl` as the compound, how does the outcome read?
Its outcome is “inactive”.

With `CCOC(=O)C1OC1(C)c1ccccc1` (stereo not given) as the compound, how does the outcome read?
The outcome was “inactive”.

Which outcome does the source give for `C/C=C/CC#N` here?
Its outcome is “inactive”.

With `ClC(Cl)C(Cl)Cl` as the compound, how does the outcome read?
The outcome was “inactive”.

Which outcome does the source give for `C=CCCl` here?
The outcome was “inactive”.

For `Oc1c(Cl)cccc1Cl`, which outcome is on record?
The outcome was “inactive”.

With `Brc1cccc(-c2ccccc2)c1` as the compound, how does the outcome read?
Its outcome is “inactive”.

With `C=CCO` as the compound, how does the outcome read?
The outcome was “inactive”.

With `OCCCCO` as the compound, how does the outcome read?
The outcome was “inactive”.

Which outcome does the source give for `Nn1cnnc1` here?
Its outcome is “inactive”.

For `BrCCc1ccccc1`, which outcome is on record?
The outcome was “inactive”.

For `Cc1ccccc1[N+](=O)[O-]`, which outcome is on record?
The outcome was “inactive”.

With `CCCCOC(=O)c1ccccc1N` as the compound, how does the outcome read?
The outcome was “inactive”.

For `Clc1cc(Cl)c(Cl)c(Cl)c1`, which outcome is on record?
The outcome was “inactive”.

For `Cc1ccc(N)c(C)c1`, which outcome is on record?
Its outcome is “inactive”.

With `C1CC2OC2CC1C1CO1` (stereo not given) as the compound, how does the outcome read?
The outcome was “inactive”.

For `CN(C)C(=O)Cl`, which outcome is on record?
Its outcome is “inactive”.

Which outcome does the source give for `Cc1ccc(N=C=O)cc1N=C=O` here?
Its outcome is “inactive”.

With `O=C(Cl)OCc1ccccc1` as the compound, how does the outcome read?
Its outcome is “inactive”.

For `C=CC(=O)OC`, which outcome is on record?
The outcome was “inactive”.

Which outcome does the source give for `CCN(CC)N=O` here?
The outcome was “inactive”.

Which outcome does the source give for `OCC(Cl)CCl` (stereo not given) here?
The outcome was “inactive”.

For `CC(C)CON=O`, which outcome is on record?
Its outcome is “inactive”.

Which outcome does the source give for `CC[N+](=O)[O-]` here?
Its outcome is “inactive”.

Which outcome does the source give for `CC(C)(Cl)[N+](=O)[O-]` here?
The outcome was “inactive”.

Which outcome does the source give for `C[N+](=O)[O-]` here?
Its outcome is “inactive”.

Which outcome does the source give for `CC(C)OC(=O)Cc1ccccc1` here?
Its outcome is “inactive”.

With `ClCC(Br)CBr` (stereo not given) as the compound, how does the outcome read?
Its outcome is “inactive”.
